In the supplement of paper PMC11732987, “Enantioselective OTUD7B fragment discovery through chemoproteomics screening and high-throughput optimisation” (Communications Chemistry, 2025):

Columns and labels:
Test in all cases: log2 ratio of Biotin-Ahx-Ub-VS probe labelling (fragment/DMSO); higher = less target engagement (more negative = stronger competition), active = hit call of the paper (q ≤ 0.05, log2 ratio ≤ -1)
Conditions in all cases: compound concentration: 200 uM; treatment time: 3 h
ALG13 = target: T1, ALG13 (UniProt Q9NP73)
T1 sequence (whole entry): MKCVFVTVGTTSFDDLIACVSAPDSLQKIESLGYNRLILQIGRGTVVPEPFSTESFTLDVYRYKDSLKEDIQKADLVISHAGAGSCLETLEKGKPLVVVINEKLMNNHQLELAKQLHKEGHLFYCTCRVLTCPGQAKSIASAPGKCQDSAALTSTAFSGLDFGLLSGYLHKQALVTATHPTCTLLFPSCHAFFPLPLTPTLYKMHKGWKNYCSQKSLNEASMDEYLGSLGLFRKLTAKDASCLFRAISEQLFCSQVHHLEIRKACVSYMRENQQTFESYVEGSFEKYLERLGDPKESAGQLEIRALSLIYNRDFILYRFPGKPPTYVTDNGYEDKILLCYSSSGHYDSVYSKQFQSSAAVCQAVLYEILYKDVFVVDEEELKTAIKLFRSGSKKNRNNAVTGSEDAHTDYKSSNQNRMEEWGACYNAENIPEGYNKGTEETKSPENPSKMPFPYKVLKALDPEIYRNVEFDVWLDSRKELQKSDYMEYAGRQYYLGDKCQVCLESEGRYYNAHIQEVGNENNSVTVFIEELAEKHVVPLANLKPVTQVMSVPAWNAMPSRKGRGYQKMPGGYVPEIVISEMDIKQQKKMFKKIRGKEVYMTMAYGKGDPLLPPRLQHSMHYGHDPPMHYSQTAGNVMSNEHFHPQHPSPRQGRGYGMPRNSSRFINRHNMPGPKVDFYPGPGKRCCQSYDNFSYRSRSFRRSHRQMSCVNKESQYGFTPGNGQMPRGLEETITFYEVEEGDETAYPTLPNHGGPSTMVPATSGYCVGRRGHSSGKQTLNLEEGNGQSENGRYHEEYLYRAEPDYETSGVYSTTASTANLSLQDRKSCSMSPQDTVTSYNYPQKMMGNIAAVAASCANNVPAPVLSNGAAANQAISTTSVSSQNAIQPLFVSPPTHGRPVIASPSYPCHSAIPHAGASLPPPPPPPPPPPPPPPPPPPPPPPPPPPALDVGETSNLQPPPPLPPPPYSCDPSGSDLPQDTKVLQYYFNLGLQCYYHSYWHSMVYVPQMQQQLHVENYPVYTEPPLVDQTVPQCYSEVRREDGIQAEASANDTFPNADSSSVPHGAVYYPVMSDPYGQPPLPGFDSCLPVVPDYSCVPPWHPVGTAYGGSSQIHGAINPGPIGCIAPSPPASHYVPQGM
Summary of the method: (§1)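 HEK293T lysate (495 µg per sample, in Tris/CHAPS/IGEPAL buffer with protease inhibitors) was treated in triplicate with fragment at 200 µM or with DMSO for 3 h. It was then treated with Biotin-Ahx-Ub-VS (0.5 µM final) for 1 h. Labelled DUBs were NeutrAvidin-enriched, digested with LysC and trypsin, and run by diaPASEF LC-MS/MS. Spectronaut label-free quantities were global-median-normalised. Values are average log2 ratios fragment/DMSO by unpaired t-test, using proteins with ≥2 unique peptides.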

ATXN3 = ATXN3 (UniProt P54252)
Chain of ATXN3 (P54252 whole entry): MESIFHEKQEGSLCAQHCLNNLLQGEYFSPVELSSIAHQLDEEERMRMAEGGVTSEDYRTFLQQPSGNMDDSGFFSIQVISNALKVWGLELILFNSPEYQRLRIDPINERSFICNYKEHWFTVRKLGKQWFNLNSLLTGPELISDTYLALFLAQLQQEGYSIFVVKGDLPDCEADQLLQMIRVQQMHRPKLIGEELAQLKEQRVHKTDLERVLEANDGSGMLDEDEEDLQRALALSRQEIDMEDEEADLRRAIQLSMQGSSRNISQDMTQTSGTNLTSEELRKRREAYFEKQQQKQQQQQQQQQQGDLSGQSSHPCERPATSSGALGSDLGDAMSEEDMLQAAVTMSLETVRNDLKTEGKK
Summary of the method: as §1

BAP1 = target: T2, BAP1 (UniProt Q92560)
T2 sequence (whole entry): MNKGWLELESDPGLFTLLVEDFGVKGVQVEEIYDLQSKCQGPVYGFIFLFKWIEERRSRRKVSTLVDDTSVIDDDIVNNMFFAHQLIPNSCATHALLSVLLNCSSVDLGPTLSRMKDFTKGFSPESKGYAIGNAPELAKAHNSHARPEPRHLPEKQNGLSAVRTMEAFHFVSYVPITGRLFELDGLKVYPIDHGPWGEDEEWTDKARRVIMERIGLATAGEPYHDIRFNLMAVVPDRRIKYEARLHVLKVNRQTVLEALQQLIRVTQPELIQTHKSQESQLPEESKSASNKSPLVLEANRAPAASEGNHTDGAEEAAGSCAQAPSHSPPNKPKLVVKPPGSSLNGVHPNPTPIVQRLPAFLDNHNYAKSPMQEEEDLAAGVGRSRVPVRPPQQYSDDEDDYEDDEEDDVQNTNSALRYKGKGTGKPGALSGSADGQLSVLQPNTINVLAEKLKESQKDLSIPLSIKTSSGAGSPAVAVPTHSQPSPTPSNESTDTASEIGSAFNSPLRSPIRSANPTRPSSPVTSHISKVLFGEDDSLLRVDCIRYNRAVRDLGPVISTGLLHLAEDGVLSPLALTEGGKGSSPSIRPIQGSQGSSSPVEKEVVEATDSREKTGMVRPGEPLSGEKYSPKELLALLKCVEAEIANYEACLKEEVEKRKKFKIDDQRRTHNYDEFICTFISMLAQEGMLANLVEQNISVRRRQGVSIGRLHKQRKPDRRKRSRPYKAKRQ
Summary of the method: as §1

EIF3F = EIF3F (UniProt O00303)
Chain of EIF3F (O00303 whole entry): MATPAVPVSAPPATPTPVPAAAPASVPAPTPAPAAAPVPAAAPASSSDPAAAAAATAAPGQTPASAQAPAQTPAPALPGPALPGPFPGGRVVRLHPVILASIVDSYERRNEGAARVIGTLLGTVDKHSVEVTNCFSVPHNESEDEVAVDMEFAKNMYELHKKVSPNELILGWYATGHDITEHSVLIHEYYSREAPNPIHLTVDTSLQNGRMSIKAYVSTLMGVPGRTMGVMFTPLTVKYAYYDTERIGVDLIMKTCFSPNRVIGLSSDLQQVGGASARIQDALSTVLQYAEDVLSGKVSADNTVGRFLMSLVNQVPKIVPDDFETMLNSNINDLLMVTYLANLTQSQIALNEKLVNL
Summary of the method: as §1

EIF3H = EIF3H (UniProt O15372)
Chain of EIF3H (O15372 whole entry): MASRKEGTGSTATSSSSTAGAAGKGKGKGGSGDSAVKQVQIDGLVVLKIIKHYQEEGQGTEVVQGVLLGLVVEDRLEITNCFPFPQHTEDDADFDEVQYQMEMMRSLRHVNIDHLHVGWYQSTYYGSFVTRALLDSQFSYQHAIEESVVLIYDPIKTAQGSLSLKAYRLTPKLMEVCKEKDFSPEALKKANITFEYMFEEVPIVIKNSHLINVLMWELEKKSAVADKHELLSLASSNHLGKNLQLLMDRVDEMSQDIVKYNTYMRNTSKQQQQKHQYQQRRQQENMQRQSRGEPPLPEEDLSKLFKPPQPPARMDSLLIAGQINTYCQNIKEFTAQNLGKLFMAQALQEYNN
Summary of the method: as §1

FAM105A = target: T3, FAM105A (UniProt Q9NUU6)
T3 sequence (whole entry): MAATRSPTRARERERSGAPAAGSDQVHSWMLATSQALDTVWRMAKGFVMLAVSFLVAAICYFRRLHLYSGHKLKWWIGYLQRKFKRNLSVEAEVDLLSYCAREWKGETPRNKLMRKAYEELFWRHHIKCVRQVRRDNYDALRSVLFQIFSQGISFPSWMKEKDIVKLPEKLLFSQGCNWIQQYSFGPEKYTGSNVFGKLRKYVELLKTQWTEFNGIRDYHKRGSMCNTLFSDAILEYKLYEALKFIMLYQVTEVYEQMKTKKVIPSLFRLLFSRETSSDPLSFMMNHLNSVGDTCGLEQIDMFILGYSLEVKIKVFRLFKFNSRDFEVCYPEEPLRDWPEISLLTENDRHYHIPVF
Summary of the method: as §1

OTUB1 = OTUB1 (UniProt Q96FW1)
Chain of OTUB1 (Q96FW1 whole entry): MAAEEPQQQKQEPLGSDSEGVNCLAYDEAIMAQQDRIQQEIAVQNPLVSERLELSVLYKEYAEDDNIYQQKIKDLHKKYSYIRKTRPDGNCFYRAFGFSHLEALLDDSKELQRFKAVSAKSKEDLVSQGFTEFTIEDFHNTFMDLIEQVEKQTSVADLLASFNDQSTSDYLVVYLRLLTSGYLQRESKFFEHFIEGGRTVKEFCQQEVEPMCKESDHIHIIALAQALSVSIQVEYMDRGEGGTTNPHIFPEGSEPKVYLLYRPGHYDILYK
Summary of the method: as §1

OTUD4 = target: T4, OTUD4 (UniProt Q01804)
T4 sequence (whole entry): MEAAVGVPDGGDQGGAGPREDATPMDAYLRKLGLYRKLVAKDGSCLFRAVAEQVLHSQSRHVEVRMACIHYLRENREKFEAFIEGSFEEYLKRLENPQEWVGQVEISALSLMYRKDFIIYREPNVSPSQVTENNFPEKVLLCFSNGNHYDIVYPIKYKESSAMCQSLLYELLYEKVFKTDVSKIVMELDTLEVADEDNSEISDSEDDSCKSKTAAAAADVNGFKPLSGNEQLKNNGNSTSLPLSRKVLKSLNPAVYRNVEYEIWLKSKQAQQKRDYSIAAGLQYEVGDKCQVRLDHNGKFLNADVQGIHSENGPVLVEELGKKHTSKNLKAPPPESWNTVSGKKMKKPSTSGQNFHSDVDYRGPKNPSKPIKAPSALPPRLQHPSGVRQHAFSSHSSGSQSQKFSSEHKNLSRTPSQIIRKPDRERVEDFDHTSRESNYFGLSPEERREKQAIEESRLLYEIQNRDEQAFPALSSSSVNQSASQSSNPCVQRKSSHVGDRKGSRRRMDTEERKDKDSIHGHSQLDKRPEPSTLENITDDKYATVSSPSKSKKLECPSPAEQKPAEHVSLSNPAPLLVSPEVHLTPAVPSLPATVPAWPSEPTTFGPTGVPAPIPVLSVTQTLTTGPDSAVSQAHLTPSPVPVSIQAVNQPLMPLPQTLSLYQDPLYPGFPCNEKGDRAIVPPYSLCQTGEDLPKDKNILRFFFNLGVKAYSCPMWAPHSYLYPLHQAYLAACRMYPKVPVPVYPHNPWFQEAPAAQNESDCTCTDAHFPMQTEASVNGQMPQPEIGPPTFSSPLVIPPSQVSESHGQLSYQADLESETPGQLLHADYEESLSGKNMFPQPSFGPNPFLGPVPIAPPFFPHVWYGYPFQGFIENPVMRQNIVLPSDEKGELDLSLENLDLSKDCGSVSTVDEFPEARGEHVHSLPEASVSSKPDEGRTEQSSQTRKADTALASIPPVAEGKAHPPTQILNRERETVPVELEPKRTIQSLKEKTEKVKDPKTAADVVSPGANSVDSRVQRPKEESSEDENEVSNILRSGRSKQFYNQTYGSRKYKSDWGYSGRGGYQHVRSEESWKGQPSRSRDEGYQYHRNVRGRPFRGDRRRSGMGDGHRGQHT
Summary of the method: as §1

OTUD5 = target: T5, OTUD5 (UniProt Q96G74)
T5 sequence (whole entry): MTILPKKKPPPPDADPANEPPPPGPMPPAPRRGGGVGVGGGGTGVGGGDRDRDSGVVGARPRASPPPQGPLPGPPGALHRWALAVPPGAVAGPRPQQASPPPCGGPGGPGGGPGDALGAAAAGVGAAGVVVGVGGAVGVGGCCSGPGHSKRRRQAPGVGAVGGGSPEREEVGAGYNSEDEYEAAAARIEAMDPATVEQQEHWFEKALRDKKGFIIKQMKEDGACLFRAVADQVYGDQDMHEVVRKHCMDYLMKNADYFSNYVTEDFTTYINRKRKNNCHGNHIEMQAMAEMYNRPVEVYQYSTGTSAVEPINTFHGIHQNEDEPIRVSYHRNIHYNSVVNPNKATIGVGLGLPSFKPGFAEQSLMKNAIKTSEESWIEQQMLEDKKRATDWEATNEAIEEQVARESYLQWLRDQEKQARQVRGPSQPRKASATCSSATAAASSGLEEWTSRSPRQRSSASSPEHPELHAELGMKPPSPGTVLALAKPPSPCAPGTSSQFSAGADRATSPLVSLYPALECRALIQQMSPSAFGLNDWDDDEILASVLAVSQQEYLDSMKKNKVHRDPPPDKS
Summary of the method: as §1

Measured: log2 ratio of Biotin-Ahx-Ub-VS probe labelling

O=C(CCl)N1CCC(S(=O)(=O)c2ccc(F)cc2)CC1
inactive: ALG13 -0.536 | ATXN3 -0.72 | EIF3F -0.133 | EIF3H 0.256 | FAM105A -0.39 | OTUB1 0.147 | OTUD4 -0.273 | OTUD5 -0.457
active: BAP1 -1.46
